This passage reports Potency results from PubChem BioAssay AID493168 (National Center for Advancing Translational Sciences (NCATS), 2011).

Molecules are shown by their SMILES. Records with an inconclusive call do not appear. Entries that show only a call come without a potency. The source made the active and inactive calls. The call rests on the fitted dose curve; in most records, active means well fitted inhibition curve with a large enough effect; inconclusive means small, poorly fitted or top-dose-only effect, or effect the other way; inactive means flat fitted curve, though single readings scatter.
Potency means the concentration at half of the fitted maximal effect.

Chain of Ubiquitin carboxyl-terminal hydrolase 2 (Homo sapiens) (O75604 whole entry, looked up): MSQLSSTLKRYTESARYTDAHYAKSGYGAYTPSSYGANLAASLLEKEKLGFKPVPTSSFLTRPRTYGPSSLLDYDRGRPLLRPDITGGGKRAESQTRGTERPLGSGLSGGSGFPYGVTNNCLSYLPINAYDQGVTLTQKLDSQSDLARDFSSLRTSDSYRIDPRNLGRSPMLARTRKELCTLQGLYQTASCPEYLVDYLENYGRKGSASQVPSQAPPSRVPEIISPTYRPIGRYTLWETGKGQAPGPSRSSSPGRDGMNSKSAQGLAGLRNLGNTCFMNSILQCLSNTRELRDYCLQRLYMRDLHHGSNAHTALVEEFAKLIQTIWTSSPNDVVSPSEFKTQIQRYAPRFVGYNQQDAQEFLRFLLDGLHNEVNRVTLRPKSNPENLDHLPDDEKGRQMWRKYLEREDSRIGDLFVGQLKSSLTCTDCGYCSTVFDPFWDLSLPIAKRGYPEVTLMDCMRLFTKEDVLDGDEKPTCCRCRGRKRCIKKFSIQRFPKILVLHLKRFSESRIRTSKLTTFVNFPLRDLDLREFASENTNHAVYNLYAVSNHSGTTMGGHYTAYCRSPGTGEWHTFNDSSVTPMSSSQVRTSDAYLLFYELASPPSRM

This assay concerns the target Ubiquitin carboxyl-terminal hydrolase 2 (Homo sapiens) (UniProt O75604). Kind of assay: Confirmation Assay for Inhibitors of Ubiquitin-specific Protease USP2a Using CHOP2 as the Reporter. Further: nearly all actives have a fitted effect of over 55% in size. Conditions: USP2 core, Ub-CHOP2 coupled reporter fluorescence; series mostly up to 38.3 µM. An outline of the steps: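 Ub-CHOP2 cleavage coupled to reporter activation was read by fluorescence after 60 min at RT, with 25 nM final Ub-CHOP2 and substrate. Enzyme (10 nM final USP2 core) first sat 30 min with compound; data were normalized to NEM and fitted to concentration-response curves.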
Regarding `O=C(COC(=O)c1cccc(S(=O)(=O)N2CCc3ccccc32)c1)NC1CCS(=O)(=O)C1` (stereo not given), the Potency result was “inactive”.
Next, `CCOc1cccc(NC(=O)/C(C#N)=C\c2cn(CC(=O)O)c3ccccc23)c1`: “inactive”; `Cn1cccc1CC(=O)N/N=C/C=C/c1ccco1`: “inactive”; `O=C(NC(=S)N1CCCc2ccccc21)c1ccc([N+](=O)[O-])cc1`: “inactive”.
Next, `Cc1cc(=O)n2[nH]c(-c3sccc3-n3c(C)ccc3C)cc2n1`: “inactive”; `Cc1cccc2c1N(CCCOc1ccc(C(C)(C)C)cc1)C(=O)C2=O`: “inactive”.
Next, `COc1ccc(S(=O)(=O)N2CCCCC2)cc1NC(=O)Cc1c[nH]c2ccccc12`: “inactive”.
As to `Cc1ccc(/C=N/NC(=O)c2cc(-c3ccc(C)o3)[nH]n2)cc1`, the Potency result was “inactive”.
Turning to `O=C1NCC(CN(c2ccccc2)c2ccccc2)O1` (stereo not given), the Potency entry is “inactive”.
Next, `S=c1[nH]nc(-c2cc(-c3ccco3)[nH]n2)n1-c1cccc2ccccc12`: “inactive”; `COc1ccc(-c2noc(CSc3nnc(Cc4ccccc4)n3-c3ccc(Cl)cc3)n2)cc1`: “inactive”.
As to `Cc1ccc(C(=O)N/C(=C/c2ccco2)C(=O)Nc2cccc(C(=O)O)c2)cc1`, the Potency result is “inactive”.
Regarding `C=CCOc1cccc(C2C(C(=O)c3ccco3)=C(O)C(=O)N2CCN(CC)CC)c1` (stereo not given), the Potency entry is “inactive”.
On to `COc1ccc(NC(=O)c2cc(-c3ccco3)nc3ccccc23)cc1S(=O)(=O)N1CCOCC1`, for which the Potency was 18.5 µM (active).
Next, `CCOc1cc(/C=C/c2nc3cc(C)c(C)cc3s2)ccc1OCC(=O)N1CCOCC1`: “inactive”.
Next, `O=S(=O)(c1cc(Cl)ccc1Cl)N1CCNCC1`: “inactive”.
Next, `Cc1ccc(S(=O)(=O)N2CCOCC2)cc1NC(=O)CN1C(=O)NC(C)(c2ccc(Cl)cc2Cl)C1=O` (stereo not given): “inactive”.
On to `COc1cc2cc(CN(CCN3CCCC3)C(=O)Nc3ccc(F)cc3)c(=O)[nH]c2cc1OC`, for which the Potency result is “inactive”.
In the case of `C=CCSC1=N/C(=C\C=C\c2ccco2)C(=O)S1`, the Potency entry was “inactive”.
Next, `Cc1ccc(C)n1NC(=O)c1ccccc1O`: “inactive”; `Cc1nc(NC(C)C)c2cnn(CCc3ccccc3)c2n1`: “inactive”.
For the compound `O=[N+]([O-])c1ccc(Sc2nnnn2-c2ccccc2)c(Cl)c1`, the Potency entry is “inactive”.
Next, `CC(CN1CCCCC1)OC(=O)c1ccc(Cl)cc1` (stereo not given): “inactive”; `CCOc1ccc(NC(=O)CSc2nnc(Cn3c(=O)sc4ccccc43)n2C)cc1`: “inactive”.
Next, `CC(=O)OCC(=O)Nc1ccc(Cl)cc1Cl`: “inactive”; `CCc1c(O)nc(SCC(=O)Nc2ccccc2OC)[nH]c1=O`: “inactive”; `O=[N+]([O-])/C(C(Cl)=C(Cl)Cl)=C(\Sc1ccccc1)N1CCCCC1`: “inactive”.
Next, `CCc1cc2cccc(C)c2nc1SCC(=O)N1CCN(C(=O)c2ccco2)CC1`: “inactive”; `CC(=O)Nc1ccc(NC(=O)C2CCCN(S(=O)(=O)c3ccc(Cl)cc3)C2)cc1` (stereo not given): “inactive”.
Consider `COc1ccc2[nH]c(=O)c(CN(C)C(=O)C3CCCCC3)cc2c1`, for which the Potency entry is “inactive”.
Next, `O=c1/c(=C/c2ccco2)sc2n1CN(c1cccc(Br)c1)CN=2`: “inactive”; `O=C1Nc2ccc(S(=O)(=O)N3CCCCCC3)c3cccc1c23`: “inactive”.
Next, `CCOc1cc(/C=C2\C(=O)N(c3nc(-c4ccc(Br)cc4)cs3)N=C2c2ccccc2)ccc1O`: 4.65 µM (active).
Next, `CCOC(=O)C(C)Sc1nnc(Cn2c(=O)sc3ccccc32)n1-c1ccccc1` (stereo not given): “inactive”.
On to `O=C(Cc1ccc(S(=O)(=O)N2CCOCC2)s1)NCCC(c1ccccc1)c1ccccc1`, for which the Potency result was “inactive”.
For the compound `Cc1nn(C)cc1CNC(=O)c1ccc(Br)o1`, the Potency entry was “inactive”.
Next, `O=C(N/N=C/c1ccc(-c2ccc(S(=O)(=O)Nc3ncccn3)cc2)o1)c1cc2ccccc2cc1O`: 9.27 µM (active).
Next, `CC1CCCC(NC(=O)C2N(CCCN3CCCC3)C(=O)C3C(C(=O)Nc4ccc(Cl)cc4)C4C=CC32O4)C1C` (stereo not given): “inactive”.
Take `CCC(C)(C)n1nnnc1C(c1ccc(C)cc1)N1CCCC1` (stereo not given): the Potency entry is “inactive”.
For the compound `CCn1cc(C(=O)N2CCOCC2)c(=O)c2cc(S(=O)(=O)N(C)C)ccc21`, the Potency entry is “inactive”.
